Test results reported in PubChem BioAssay (Tox21).
Inconclusive results are not listed. Calls of active or inactive are those of the source. The call rests on the fitted dose curve; in most records, active means well fitted inhibition curve with a large enough effect in the repeat runs; inconclusive means weak or mixed curves; inactive means no such curve, though single readings can be large or run the other way.

Molecular target: Cytochrome P450 3A4 (Homo sapiens) (UniProt P08684)
Experiment: Cytochrome P450 Family 3 Subfamily A Member 4 (CYP3A4) small molecule antagonists: luciferase reporter qHTS assay (AID 1671201); further: nearly all actives have a fitted effect of over 50% in size
Details: P450-Glo CYP3A4 enzyme, luciferin luminescence, 1 h; series mostly up to 115 µM; activity change, negative = inhibition: at the top concentration
Source text: National Center for Advancing Translational Sciences [NCATS]
U.S. Environmental Protection Agency [EPA]
National Institutes of Environmental Health Sciences [NIEHS]
National Toxicology Program [NTP]
U.S. Food and Drug Administration [FDA]
Cytochrome P450 (CYP) enzymes are membrane-bound hemeproteins that play a key role in metabolism of drugs and xenobiotics. Evaluation of the effect of chemicals on CYP isozymes is useful to minimize the adverse drug reactions and toxicities in drug development process. Tox21 chemicals were tested for their effect on CYP enzyme activities by using P450-Glo (TM) screening systems (Promega Corporation, Madison, WI). These systems provide a luminescent method containing proluciferin substrates and are converted to luciferin products by CYP isozymes. The luciferin products formed are detected with a luciferin detection reagent, and the amount of light produced is proportional to CYP activity. P450-Glo (TM) CYP3A4 screening system (Catalog. No. V9910) was used to detect the compounds that interfere in CYP3A4 activity. The positive control compound used for CYP3A4 assay is ketoconazole (Sigma-Aldrich, St. Louis, MO).
Tox21 Assay Protocol Summary:
Two ul of enzyme-substrate mix was dispensed into medium binding white/solid 1536-well plates (Greiner Bio-One North America Inc., Monroe, NC) using a BioRaptr Flying Reagent Dispenser (FRD, Beckman Coulter, Brea, CA). Compounds dissolved in DMSO and positive control (ketoconazole) were transferred to the assay plates at 23 nl using a Pintool station (Wako, San Diego, CA). The assay plates were incubated at room temperature for 10 min. Then 2 ul of NADPH regeneration solution was added to each well of the assay plates using an FRD and incubated at room temperature for 1 h. The reaction was stopped by adding 4 ul of detection reagent using an FRD and after 20 min incubation at room temperature the luminescence signal was measured using a ViewLux plate reader (Perkin Elmer, Shelton, CT). Data were expressed as relative luminescence units.
On the % scale 0 is the no-effect control and ±100 the full control effect; potency means the concentration at half of the fitted maximal effect.

Sequence of Cytochrome P450 3A4 (Homo sapiens) (P08684 whole entry, looked up): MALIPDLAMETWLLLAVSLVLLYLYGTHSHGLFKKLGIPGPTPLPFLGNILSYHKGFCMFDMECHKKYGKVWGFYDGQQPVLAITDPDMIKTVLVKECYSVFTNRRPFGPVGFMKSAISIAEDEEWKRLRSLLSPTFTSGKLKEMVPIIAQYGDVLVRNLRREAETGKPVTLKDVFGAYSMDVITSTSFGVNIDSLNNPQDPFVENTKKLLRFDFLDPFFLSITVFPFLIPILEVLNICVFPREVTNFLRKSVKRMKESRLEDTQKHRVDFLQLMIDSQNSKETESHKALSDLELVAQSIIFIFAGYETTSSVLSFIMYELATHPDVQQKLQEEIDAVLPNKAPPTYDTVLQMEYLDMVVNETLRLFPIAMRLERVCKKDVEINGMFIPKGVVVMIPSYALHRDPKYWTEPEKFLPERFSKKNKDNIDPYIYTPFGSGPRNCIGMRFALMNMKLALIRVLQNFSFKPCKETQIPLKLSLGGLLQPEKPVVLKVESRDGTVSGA

SMILES	activity change, negative = inhibition	Potency
CC(C)N=C=NC(C)C	4.1% (inactive)	–
O=C1OC[C@H](Cc2cccc(O)c2)[C@H]1Cc1cccc(O)c1	–	9.58 µM (active)
CCN(CC)CCNC(=O)c1cc(Cl)c(N)cc1OC	0.285% [at 52.9 µM] (inactive)	–
Cc1c(C2(c3cc(Br)c(O)c(Br)c3C)OS(=O)(=O)c3ccccc32)cc(Br)c(O)c1Br	–	27.4 µM (active)
CC12CC3CC(C)(C1)CC(N)(C3)C2	0.494% [at 52.9 µM] (inactive)	–
c1ccc(CNc2ncnc3c2ncn3C2CCCCO2)cc1 (stereo not given)	1.84% (inactive)	–
CCCCCCC(O)CCCCCCCCCCC(=O)OC (stereo not given)	52.5% (inactive)	–
O=c1[nH][nH]c(=O)c2cc([N+](=O)[O-])ccc12	-6.18% (inactive)	–
CC1=CC[C@@]23C[C@@H]1C(C)(C)[C@@H]2CC[C@H]3C	–	79.6 µM (active)
CC(C)(C)C1(CCc2ccc(Cl)cc2)CO1 (stereo not given)	27.8% (inactive)	–
C=C(C)C(=O)OCCC(F)(F)C(F)(F)C(F)(F)C(F)(F)C(F)(F)C(F)(F)F	6.77% (inactive)	–
COC(=O)CC(C(C)=O)C(=O)OC (stereo not given)	-0.551% (inactive)	–
C=CC(=O)O	20.4% [at 52.9 µM] (inactive)	–
CC(C)(O)CCc1ccccc1	3.12% (inactive)	–
O=C(Oc1ccccc1)c1ccc2ccccc2c1O	26.3% (inactive)	–
N[C@@H](Cc1cc(I)c(O)c(I)c1)C(=O)O	3.8% [at 52.9 µM] (inactive)	–
CCOCCC(=O)OCC	5% (inactive)	–
C1CCCCC1	3.34% (inactive)	–
CC(C)Cc1ccc(CC(=O)O)cc1	0.631% [at 52.9 µM] (inactive)	–
OCC(CO)n1cnc(-c2ccc(F)cc2)c1-c1ccnc(Oc2ccccc2)n1	-14.1% (inactive)	–

SMILES	activity change, negative = inhibition	Potency
COc1ccc(C(=O)NCc2ccc(OCCN(C)C)cc2)cc1OC	0.697% [at 52.9 µM] (inactive)	–
CC(C)COC(=O)c1ccc(O)cc1	5.54% (inactive)	–
CCN(Cc1cccc(S(=O)(=O)O)c1)c1ccc(C(=C2C=CC(=[N+](CC)Cc3cccc(S(=O)(=O)O)c3)C=C2)c2ccc(O)cc2S(=O)(=O)[O-])cc1	–	19.3 µM (active)
CCN(CC)CC(=O)Nc1c(C)cccc1C(=O)OC	2.49% [at 52.9 µM] (inactive)	–
CC(C)(O)c1coc(S(=O)(=O)NC(=O)Nc2c3c(cc4c2CCC4)CCC3)c1	–	22.4 µM (active)
CCC(C)(C)C(=O)O	4.21% (inactive)	–
CC1=CC[C@@H]2C[C@H]1C2(C)C	–	3.98 µM (active)
C[C@H](CS)C(=O)N1CCC[C@H]1C(=O)O	17% [at 52.9 µM] (inactive)	–
CC(=O)C(=O)CC(C)C	-21.3% (inactive)	–
CC1CCCC(=O)C1=O (stereo not given)	0.968% (inactive)	–
CCN(CC)c1cccc(O)c1	–	20.4 µM (active)
COC(C)(C)OC	6.65% (inactive)	–
CCCOC(=O)c1c(Cl)c(Cl)c(Cl)c(Cl)c1C(=O)OCCC	2.84% (inactive)	–
Cc1ccc2c(c1)CCCN2	-22.3% (inactive)	–
CC1CCc2nccnc21 (stereo not given)	12.2% (inactive)	–
Cc1ccc2c(c1[N+](=O)[O-])C(=O)c1ccccc1C2=O	–	15.6 µM (active)
CCCCCCC(O)CCOC(C)=O (stereo not given)	-16.8% [at 300 µM] (inactive)	–
CCN(Cc1cccc(S(=O)(=O)O)c1)c1ccc(C(=C2C=CC(=[N+](CC)Cc3cccc(S(=O)(=O)O)c3)C=C2)c2ccccc2S(=O)(=O)[O-])cc1	–	14.2 µM (active)
CC(=O)c1ccc[nH]1	2.59% (inactive)	–
CCC1CCC(CCC(=O)O)C1 (stereo not given)	36.6% (inactive)	–
